In ChEMBL document CHEMBL3988442, “University of Dundee, Small-Polar-MMV Screening Library” (2021):
Values joined by “and” are separate entries in the source; they are usually repeats but may differ in a detail not shown here. Equal entries are not always repeated. For some of these results: Entries with a potency or affinity are not part of this list.

Assays:
Design in all cases: scale not given: direction of the effect not stated beside the values
[1] = biological target: Protein translocase subunit SecA (Escherichia coli (strain K12)) (UniProt P10408); test: Assay to Identify E. coli SecA ATPase Inhibitors; type: functional; conditions: 30 µM
[2] = biological target: T1, Ubiquitin-activating enzyme e1, putative (Leishmania donovani (strain BPK282A1)) (UniProt E9BSI1); test: Leishmania donovani Ubiquitin Activating Enzyme (LdE1); type: functional; conditions: 30 µM
T1 sequence (whole entry): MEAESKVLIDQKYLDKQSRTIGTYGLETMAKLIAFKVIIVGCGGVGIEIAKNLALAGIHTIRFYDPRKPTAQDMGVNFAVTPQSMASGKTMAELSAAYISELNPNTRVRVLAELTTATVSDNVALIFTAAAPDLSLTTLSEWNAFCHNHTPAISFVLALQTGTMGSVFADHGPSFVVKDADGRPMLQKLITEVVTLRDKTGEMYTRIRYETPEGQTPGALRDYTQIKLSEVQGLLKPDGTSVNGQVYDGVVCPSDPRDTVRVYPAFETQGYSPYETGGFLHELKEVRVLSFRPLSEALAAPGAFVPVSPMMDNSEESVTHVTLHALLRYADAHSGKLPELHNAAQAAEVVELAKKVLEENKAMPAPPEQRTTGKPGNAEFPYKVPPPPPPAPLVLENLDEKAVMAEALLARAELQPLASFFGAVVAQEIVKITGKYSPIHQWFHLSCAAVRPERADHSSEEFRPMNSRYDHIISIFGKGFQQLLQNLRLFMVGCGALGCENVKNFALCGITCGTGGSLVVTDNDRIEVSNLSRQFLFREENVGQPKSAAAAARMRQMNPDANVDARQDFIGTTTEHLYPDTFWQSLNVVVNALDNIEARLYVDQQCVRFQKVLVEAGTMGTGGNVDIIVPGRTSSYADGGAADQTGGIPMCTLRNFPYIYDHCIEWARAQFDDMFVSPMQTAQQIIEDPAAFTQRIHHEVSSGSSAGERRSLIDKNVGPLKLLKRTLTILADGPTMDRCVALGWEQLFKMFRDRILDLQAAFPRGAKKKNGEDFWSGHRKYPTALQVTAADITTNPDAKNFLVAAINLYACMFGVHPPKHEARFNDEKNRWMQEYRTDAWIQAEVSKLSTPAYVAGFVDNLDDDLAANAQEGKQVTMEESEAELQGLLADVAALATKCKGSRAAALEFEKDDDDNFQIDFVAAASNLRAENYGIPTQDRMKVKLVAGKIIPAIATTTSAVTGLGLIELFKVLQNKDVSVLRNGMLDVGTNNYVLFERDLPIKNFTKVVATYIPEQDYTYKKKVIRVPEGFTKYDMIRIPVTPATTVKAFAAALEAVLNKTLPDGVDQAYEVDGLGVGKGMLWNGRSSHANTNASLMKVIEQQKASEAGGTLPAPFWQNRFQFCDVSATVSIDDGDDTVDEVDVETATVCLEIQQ

[3] = biological target: Sialic acid-binding Ig-like lectin 9 (Homo sapiens) (UniProt Q9Y336); test: Hs-Siglec9 ALPHAscreen SOP 20170721; conditions: 10 µM
[4] = test system: Trypanosoma cruzi; test: Trypanosoma cruzi phosphomannomutase and mannose-1-phosphate guanylyltransferase assay; type: functional; conditions: 10 µM
[5] = biological target: T2, Arginase-2, mitochondrial (Homo sapiens) (UniProt P78540); test: in vitro enzyme assay to detect the production of urea directly proportional to the activity of Arginase II; type: functional; note: in the data most compounds retested in dose-response had high values
T2 sequence (whole entry): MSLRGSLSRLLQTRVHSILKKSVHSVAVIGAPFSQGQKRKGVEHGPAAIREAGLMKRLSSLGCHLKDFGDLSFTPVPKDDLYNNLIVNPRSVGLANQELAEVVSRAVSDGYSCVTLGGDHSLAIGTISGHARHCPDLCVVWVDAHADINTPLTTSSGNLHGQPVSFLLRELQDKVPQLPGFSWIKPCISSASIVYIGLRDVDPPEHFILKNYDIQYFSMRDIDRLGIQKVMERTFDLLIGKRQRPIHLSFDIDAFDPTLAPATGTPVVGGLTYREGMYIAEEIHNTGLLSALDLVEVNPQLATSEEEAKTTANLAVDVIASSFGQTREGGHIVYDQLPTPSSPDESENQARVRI

[6] = biological target: T3, Proteasome subunit beta (Trypanosoma cruzi) (UniProt O96673); test: Trypanosoma cruzi proteasome chymotrypsin-like activity (TcProtChymo) assay.; note: in the data most compounds retested in dose-response had high values; type: functional; conditions: 9.37 µM
T3 sequence (whole entry): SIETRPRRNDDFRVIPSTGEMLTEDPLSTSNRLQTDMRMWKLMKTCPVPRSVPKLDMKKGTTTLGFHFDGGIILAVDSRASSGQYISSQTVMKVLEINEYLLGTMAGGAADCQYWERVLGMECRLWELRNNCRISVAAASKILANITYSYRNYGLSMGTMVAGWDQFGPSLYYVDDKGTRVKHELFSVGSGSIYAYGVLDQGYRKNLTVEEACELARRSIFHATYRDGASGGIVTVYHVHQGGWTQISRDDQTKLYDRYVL

[7] = organism: Homo sapiens; test: To identify inhibition of the IFN signalling (Jak-Stat) pathway via expression of an eGFP reporter gene under the control of an IFN-stimulated response element (ISRE) containing MxA promoter.; type: functional; conditions: 30 µM
[8] = biological target: T4, Tyrosyl-tRNA synthetase, putative (Trypanosoma cruzi (strain CL Brener)) (UniProt Q4DSP6); test: Trypanosoma cruzi tyrosyl tRNA synthetase (TcYRS) _High Tyrosine SOP; type: functional; conditions: 30 µM; note: in the data most compounds retested in dose-response had high values
T4 sequence (whole entry): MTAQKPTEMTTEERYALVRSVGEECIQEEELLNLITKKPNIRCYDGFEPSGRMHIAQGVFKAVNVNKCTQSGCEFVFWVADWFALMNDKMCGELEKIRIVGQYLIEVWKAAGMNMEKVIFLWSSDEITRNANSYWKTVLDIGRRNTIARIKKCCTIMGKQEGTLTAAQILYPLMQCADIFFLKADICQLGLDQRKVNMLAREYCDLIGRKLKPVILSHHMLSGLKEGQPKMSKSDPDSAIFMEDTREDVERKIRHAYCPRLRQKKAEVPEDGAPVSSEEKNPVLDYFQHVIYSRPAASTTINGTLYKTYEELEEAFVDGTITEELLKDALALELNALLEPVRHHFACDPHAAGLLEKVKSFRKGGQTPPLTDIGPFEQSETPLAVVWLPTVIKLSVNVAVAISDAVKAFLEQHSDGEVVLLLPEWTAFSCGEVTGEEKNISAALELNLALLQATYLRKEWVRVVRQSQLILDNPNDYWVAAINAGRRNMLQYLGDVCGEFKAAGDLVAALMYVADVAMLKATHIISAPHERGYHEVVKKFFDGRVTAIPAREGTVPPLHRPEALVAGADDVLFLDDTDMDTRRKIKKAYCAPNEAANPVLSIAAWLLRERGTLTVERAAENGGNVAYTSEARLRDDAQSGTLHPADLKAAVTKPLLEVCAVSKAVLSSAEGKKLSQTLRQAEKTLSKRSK

[9] = biological target: T4, Tyrosyl-tRNA synthetase, putative (Trypanosoma cruzi (strain CL Brener)); test: Trypanosoma cruzi tyrosyl tRNA synthetase (TcYRS) SOP; type: functional; conditions: 30 µM
[10] = biological target: Chromo domain-containing protein 1 (Saccharomyces cerevisiae (strain ATCC 204508 / S288c) (Baker's yeast)) (UniProt P32657); test: ScCHD-1 Enzyme Inhibition Assay; type: functional; conditions: 30 µM; note: in the data most compounds retested in dose-response had high values
[11] = test system: N/A; test: Trypanosoma cruzi proteasome luciferase counter-screen; type: functional; conditions: 9.37 µM
[12] = biological target: AMP-activated protein kinase, AMPK (Homo sapiens) (UniProt P54646+O43741+P54619+Q9UGJ0+Q9Y478+Q13131+Q9UGI9); test: AMP-dependent Kinase enzyme assay. An in vitro enzyme assay that detects ADP turnover that is directly proportional to AMPK activity. This uses naive AMPK that is activated during the assay with MK-8722; type: functional; conditions: 30 µM

Chain of Chromo domain-containing protein 1 (Saccharomyces cerevisiae (strain ATCC 204508 / S288c) (Baker's yeast)) (P32657 whole entry, the tested form may be a part): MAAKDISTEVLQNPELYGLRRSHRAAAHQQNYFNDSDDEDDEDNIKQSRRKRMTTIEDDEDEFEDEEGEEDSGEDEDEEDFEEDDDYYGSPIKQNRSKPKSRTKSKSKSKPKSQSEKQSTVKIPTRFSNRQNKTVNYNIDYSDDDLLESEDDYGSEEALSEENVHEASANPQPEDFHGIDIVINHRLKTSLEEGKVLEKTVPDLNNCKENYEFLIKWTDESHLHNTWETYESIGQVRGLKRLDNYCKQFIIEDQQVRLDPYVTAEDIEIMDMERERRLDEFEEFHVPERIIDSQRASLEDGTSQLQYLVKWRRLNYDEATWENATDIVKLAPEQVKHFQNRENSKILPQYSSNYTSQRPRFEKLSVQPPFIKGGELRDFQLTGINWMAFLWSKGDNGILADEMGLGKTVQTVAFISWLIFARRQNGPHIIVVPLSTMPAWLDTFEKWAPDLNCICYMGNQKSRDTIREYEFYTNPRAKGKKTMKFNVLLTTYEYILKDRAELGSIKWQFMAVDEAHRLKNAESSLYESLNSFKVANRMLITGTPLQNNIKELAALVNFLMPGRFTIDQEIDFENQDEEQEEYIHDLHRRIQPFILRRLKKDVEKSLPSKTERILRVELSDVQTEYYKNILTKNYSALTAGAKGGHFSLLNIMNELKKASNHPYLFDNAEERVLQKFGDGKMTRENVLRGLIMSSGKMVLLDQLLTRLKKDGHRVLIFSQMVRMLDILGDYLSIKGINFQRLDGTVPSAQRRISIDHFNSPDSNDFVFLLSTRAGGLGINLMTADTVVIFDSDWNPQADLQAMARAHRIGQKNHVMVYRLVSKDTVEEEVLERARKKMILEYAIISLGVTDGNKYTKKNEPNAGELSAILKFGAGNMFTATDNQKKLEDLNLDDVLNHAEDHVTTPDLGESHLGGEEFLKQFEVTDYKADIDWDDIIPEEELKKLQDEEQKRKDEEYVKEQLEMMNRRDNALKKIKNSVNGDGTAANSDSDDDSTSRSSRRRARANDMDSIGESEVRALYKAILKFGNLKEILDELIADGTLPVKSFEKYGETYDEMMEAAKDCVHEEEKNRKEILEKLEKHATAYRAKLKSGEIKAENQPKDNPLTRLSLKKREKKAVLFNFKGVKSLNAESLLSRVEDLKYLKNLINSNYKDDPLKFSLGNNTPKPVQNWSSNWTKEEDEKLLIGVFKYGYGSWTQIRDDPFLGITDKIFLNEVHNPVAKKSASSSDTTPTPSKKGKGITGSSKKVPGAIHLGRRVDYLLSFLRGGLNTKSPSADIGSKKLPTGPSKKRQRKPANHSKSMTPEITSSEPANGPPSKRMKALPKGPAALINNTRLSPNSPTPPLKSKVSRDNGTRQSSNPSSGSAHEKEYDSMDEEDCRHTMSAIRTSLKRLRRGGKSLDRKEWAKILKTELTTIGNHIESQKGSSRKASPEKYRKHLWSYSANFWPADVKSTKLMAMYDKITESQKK
Chain of Sialic acid-binding Ig-like lectin 9 (Homo sapiens) (Q9Y336 whole entry): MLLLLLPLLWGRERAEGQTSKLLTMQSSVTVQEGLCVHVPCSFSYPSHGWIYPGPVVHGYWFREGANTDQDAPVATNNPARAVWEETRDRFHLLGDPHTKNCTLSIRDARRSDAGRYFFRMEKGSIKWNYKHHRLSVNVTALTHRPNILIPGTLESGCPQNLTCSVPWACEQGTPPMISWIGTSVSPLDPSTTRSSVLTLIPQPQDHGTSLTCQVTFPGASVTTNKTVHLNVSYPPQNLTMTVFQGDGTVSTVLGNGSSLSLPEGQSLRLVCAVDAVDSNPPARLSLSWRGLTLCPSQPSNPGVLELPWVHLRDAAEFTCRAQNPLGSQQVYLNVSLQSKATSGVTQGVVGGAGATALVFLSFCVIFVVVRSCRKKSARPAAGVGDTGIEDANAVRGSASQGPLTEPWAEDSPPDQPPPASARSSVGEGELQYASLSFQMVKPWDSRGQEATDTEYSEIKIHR
Chain of Protein translocase subunit SecA (Escherichia coli (strain K12)) (P10408 whole entry): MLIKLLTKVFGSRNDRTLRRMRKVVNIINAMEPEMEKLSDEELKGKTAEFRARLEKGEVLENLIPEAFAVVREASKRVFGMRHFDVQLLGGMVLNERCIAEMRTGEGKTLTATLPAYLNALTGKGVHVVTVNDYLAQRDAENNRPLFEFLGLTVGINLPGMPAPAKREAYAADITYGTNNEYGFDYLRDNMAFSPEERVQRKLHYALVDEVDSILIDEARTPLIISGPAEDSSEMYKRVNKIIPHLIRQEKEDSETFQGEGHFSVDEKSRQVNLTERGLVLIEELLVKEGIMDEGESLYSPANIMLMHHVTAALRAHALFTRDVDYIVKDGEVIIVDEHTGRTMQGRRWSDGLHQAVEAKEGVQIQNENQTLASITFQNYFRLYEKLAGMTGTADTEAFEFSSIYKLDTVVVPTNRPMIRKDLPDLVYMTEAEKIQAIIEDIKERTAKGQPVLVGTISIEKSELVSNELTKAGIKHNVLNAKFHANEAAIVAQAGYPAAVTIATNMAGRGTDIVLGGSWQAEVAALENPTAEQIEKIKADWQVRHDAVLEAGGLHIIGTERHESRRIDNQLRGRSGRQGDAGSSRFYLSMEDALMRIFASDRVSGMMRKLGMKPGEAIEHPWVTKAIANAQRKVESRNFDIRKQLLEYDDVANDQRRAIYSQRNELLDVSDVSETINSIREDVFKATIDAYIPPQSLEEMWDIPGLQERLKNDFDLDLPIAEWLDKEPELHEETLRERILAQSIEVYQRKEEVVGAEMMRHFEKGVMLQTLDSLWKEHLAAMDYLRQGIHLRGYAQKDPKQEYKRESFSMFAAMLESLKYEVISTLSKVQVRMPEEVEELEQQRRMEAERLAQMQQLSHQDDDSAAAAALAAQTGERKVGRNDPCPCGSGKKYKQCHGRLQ

SMILES	Percent Effect [1] [%]	Percent Effect [2] [%]	Percent Effect [3] [%]	Percent Effect [4] [%]	Percent Effect ([5]; 33.3 µM) [%]	Percent Effect [6]	Percent Effect [7] [%]	Percent Effect [8] [%]	Percent Effect [9] [%]	Percent Effect [10] [%]	Percent Effect [11]	Percent Effect ([5]; 30 µM) [%]	Percent Effect [12] [%]
Cn1cnc2c1CCN(Cc1cccc(OCC(N)=O)c1)C2	-0.391	15.4	-8.42	7.42	2.46	15.3%	23.1	3.35	18.1	-7.71	–	–	–
c1ccc(-c2ccc(C3CNCCO3)nc2)cc1 (stereo not drawn)	-1.91	14.7	-4.38	-2.37	-3.1	41% and 49.8% and 42.6%	-23.6	3.17	7.5	-25.7	18% and 21%	–	–
CN(C)[C@H]1CCCCN(C(=O)CCc2csc(N)n2)C1	-6.59	2.7	-1.59	1.46	-0.35	9.76%	-5.61	3.72	7.32	0.286	–	2.7	–
Cc1ccc(N2CCCN(C(=O)C3(C#N)CCCCC3)CC2)nn1	-6.11	5.26	3.79	6.39	1.53	0.668%	-2.34	5.39	0	-14.5	–	–	-4.48
CCN1CCN(CC(C)(O)c2cccc(C(F)(F)F)c2)CC1 (stereo not drawn)	-5.15	5.2	14.6	-3.92	-3.48	0.175%	-14.6	2.94	-2.35	-0.754	–	–	–
CN(Cc1cn2ccccc2c1C#N)C1CCCN(c2cccnn2)C1 (stereo not drawn)	-1.94	-15.6	10.5	1.31	-3.07	13.7%	6.2	13.7	9.41	-7.9	–	–	–
Cc1c(F)cccc1CN1CCn2nc(CNC(=O)N(C)C)cc2C1	-5.26	10.8	14.7	9.21	28.3	8.05%	4.47	5.85	17.1	-7.8	–	–	–
